This passage reports binding signal results from article PMC8384837, “Expanding the binding specificity for RNA recognition by a PUF domain”.

The first assay addresses PUM1 PUF domain R5-HRG (Homo sapiens, UniProt Q14671 828-1176, C1007H;Q1011G). Nature of the assay: yeast three-hybrid, YBZ-1, SC-Leu-His + 0.5 mM 3-AT, 4 days. Conditions: tags: N-Gal4 AD-HA kept; label: inside an RPR1-promoter hybrid RNA with tandem MS2 sites; ssRNA. Summed up:
(§1)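 The interaction score is the logarithmic change in variant frequency from input to selection. It uses log2, with a pseudocount of 1 for absent variants, and frequencies came from PCR-amplified, Illumina-sequenced repeat regions. The libraries were Pumilio-1 PUF domains randomized at the three base-contacting residues per repeat, co-expressed with matching RNA elements in strain YBZ-1 (LexA–MS2 coat fusion, HIS3 reporter). Plating lasted four days on SC-Leu (input) or SC-Leu-His + 0.5 mM 3-AT (selection).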
Regarding “GGCUAGAACUAGUGGAUCCCCCGGCGCCCGGCGGCUCGAGCCCGGGUAAGUGUUAAUAGUCUGCAUGCCGCCGGGCGCCAUGCCUGCAGGUCGACUCUAGAAAACAUG”, the binding signal is 3.89 log2 enrichment (interaction score).

With “GGCUAGAACUAGUGGAUCCCCCGGCGCCCGGCGGCUCGAGCCCGGGUAAGUGUCAAUAGUCUGCAUGCCGCCGGGCGCCAUGCCUGCAGGUCGACUCUAGAAAACAUG”, the binding signal was 1.78 log2 enrichment (interaction score).

For the sequence “GGCUAGAACUAGUGGAUCCCCCGGCGCCCGGCGGCUCGAGCCCGGGUAAGUGUAAAUAGUCUGCAUGCCGCCGGGCGCCAUGCCUGCAGGUCGACUCUAGAAAACAUG”, the binding signal was 0.26 log2 enrichment (interaction score).

For the next assay, the target named is PUM1 PUF domain R3-CRP (Homo sapiens, UniProt Q14671 828-1176, Q939P). The description is as above. The note with it: tags: N-Gal4 AD-HA kept; label: inside an RPR1-promoter hybrid RNA with tandem MS2 sites; ssRNA. Summed up: as §1
Take “GGCUAGAACUAGUGGAUCCCCCGGCGCCCGGCGGCUCGAGCCCGGGUAAGUGUAAUUAGUCUGCAUGCCGCCGGGCGCCAUGCCUGCAGGUCGACUCUAGAAAACAUG”: the binding signal was 1.1 log2 enrichment (interaction score).

Take “GGCUAGAACUAGUGGAUCCCCCGGCGCCCGGCGGCUCGAGCCCGGGUAAGUGUAAAUAGUCUGCAUGCCGCCGGGCGCCAUGCCUGCAGGUCGACUCUAGAAAACAUG”: the binding signal is 4.84 log2 enrichment (interaction score).

Turning to “GGCUAGAACUAGUGGAUCCCCCGGCGCCCGGCGGCUCGAGCCCGGGUAAGUGUAAGUAGUCUGCAUGCCGCCGGGCGCCAUGCCUGCAGGUCGACUCUAGAAAACAUG”, the binding signal was 1.62 log2 enrichment (interaction score).
